# AmpC inh no detg: AmpC beta-lactamase inhibition without detergent | P00811 | AmpC nitrocefin hydrolysis, absorbance 480 nm, 0.0001% Triton | Potency, µM (series often up to 57.1 µM), for inactives: at the top dose activity change, negative = inhibition, most hits filed as inhibitors | 0.52% of 330,000 active;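 also: plate controls were no compound for no effect and no enzyme for full effect; nearly all actives have a fitted effect of over 20% in size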
# Target sequence (P00811 whole entry, looked up): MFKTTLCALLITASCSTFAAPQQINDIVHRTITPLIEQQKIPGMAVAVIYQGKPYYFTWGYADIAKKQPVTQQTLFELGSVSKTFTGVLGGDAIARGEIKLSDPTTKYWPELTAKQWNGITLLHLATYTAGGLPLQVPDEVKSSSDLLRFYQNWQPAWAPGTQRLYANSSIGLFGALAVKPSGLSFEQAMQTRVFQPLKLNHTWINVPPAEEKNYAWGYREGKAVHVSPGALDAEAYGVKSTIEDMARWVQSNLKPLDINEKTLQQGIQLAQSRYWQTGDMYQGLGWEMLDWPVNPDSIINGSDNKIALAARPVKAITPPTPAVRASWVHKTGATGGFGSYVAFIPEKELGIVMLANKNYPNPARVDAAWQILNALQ
#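 20 mM phosphate pH 7.0 + 0.01% (detergent screen) or 0.0001% Triton X-100; 5.3 nM AmpC reagent; cpd preinc 15 min RT; nitrocefin (800 uM stock) to start; A480 q20 s × 4 min; Activity was normalised to no-enzyme and no-compound control wells.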
# FBPA Giardia inh: inhibitors of Giardia lamblia fructose-1,6-bisphosphate aldolase; purified Giardia FBPA; Potency, µM (doses to about 59.6 µM), inactives show top-dose activity, negative = inhibition, usual class: inhibitors; 0.71% of 290,000 active; AID 2451; also: nearly all actives have a fitted effect of over 55% in size
# Target sequence (A8B2U2 whole entry, looked up): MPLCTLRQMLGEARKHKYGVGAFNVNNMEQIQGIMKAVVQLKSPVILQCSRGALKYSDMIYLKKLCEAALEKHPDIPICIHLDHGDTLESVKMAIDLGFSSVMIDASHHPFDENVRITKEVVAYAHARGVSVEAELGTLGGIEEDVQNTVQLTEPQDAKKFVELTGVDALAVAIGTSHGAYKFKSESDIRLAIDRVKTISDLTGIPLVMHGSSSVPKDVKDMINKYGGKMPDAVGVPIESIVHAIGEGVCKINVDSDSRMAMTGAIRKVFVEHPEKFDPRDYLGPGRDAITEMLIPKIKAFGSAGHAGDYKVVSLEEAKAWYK
#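 Giardia FBPA (40 nM reagent) was preincubated 10 min at RT with compound (up to 57.5 uM final), then substrate plus GAPDH/TPI/NAD/arsenate coupling system with diaphorase/resazurin was added; resorufin fluorescence (525/598 nm) was read after 20 min.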
# AMA1-RON2 inh: disrupts binding of P. falciparum AMA1 to RON2 | Potency, µM (highest dose often 58.2 µM), for the others: at the top dose activity change, negative = inhibition, most hits filed as inhibitors | 0.2% of 360,000 active | AID 720542 | AlphaScreen AMA1-biotinylated RON2 peptide binding;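 also: 0% = vehicle wells and -100% = peptide control; nearly all actives have a fitted effect of over 45% in size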
#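 AMA1 (3D7) with his tag at 25 nM final met compounds first, then biotinylated RON2 peptide at 25 nM; detection used donor plus acceptor beads, 10 µg/mL apiece, read by AlphaScreen after 30 min at room temperature.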
# AmpC detergent: inhibitors of E. coli AmpC beta-lactamase with detergent. AmpC hydrolysis of nitrocefin, absorbance 480 nm, 0.01% Triton. P00811. 0.041% of 370,000 active. Potency, µM (doses to about 114 µM), without a hit: at the top dose activity change, negative = inhibition, hits mostly inhibitors;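 also: 0% = no-compound wells and -100% = no-enzyme wells; nearly all actives have a fitted effect of over 25% in size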
#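 AmpC (5.3 nM in the dispensed reagent) in 20 mM phosphate pH 7.0 with 0.01% (detergent screen) or 0.0001% Triton X-100 was preincubated with compounds for 15 min at room temperature. Nitrocefin was then added from an 800 uM solution, and hydrolysis was followed at 480 nm.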
# Numbers without * were called inactive; ? = inconclusive; nt = no result shown; [ ] = another dose, or the depositor's remark. Compounds with a hit are over-represented: about 1.1% of the library has one in this group of screens. Calls follow the shape of the dose curve; as a rule, active = well fitted curve in the direction sought with a large enough effect; inconclusive = small, poorly fitted or top-dose-only effect, or another doubt; inactive = no such curve, though single readings can be large; an effect the other way counts as inactive or inconclusive. Unless noted, % is scaled to controls: 0 for no effect and ±100 for the full control effect; potency is read from the fitted curve at half-maximal effect.
SMILES,AmpC inh no detg,FBPA Giardia inh,AMA1-RON2 inh,AmpC detergent
CC(OC(=O)C1=Cc2ccccc2OC1)C(=O)NC1CCCC1 (centres undefined),0.159µM*,1.4%,-15.0%,2.2%
CN(C/C=C\c1ccccc1)Cc1cccc2ccccc12,nt,-3.0%[21.7 µM],nt,nt
CCN(CC(=O)Nc1ccc(OC)cc1)CC(=O)Nc1sc2c(c1C(=O)OC)CCCC2,64.2%,nt,61.7%,4.6%
N#Cc1ccc(C(=O)Nc2cccc(S(=O)(=O)NC3=NCCC3)c2)cc1,-7.9%,nt,-6.2%,nt
NC1(C(=O)O)C[C@H](C(=O)O)[C@H](C(=O)O)C1 (some centres undefined),nt,-9.2%,nt,nt
CS(=O)(=O)N1CCc2cc(C(=O)Nc3cccc(F)c3)ccc21,nt,nt,nt,22.7%
Cc1cccc(C(=O)NCCc2csc(C)n2)c1,3.55µM*,-0.1%,3.4%,-10.5%
Cc1cc(-c2ccc(N=Nc3ccc4c(S(=O)(=O)O)cc(S(=O)(=O)O)c(N)c4c3O)c(C)c2)ccc1N=Nc1ccc2c(S(=O)(=O)O)cc(S(=O)(=O)O)c(N)c2c1O,nt,22.3µM*,nt,nt
CNC(=S)N/N=C/C1=CCC2CC1C2(C)C (centres undefined),-30.6%,-6.6%,59.4%,-14.8%
c1ccc(C2CC(c3ccccc3)n3ncnc3N2)cc1 (centres undefined),-10.9%,-1.6%,-5.0%,?
O=C(NCCc1csc(-c2cccnc2)n1)c1ccccc1,1.41µM*,-0.3%,-3.2%,?
CC(C)C1C(=O)N(Cc2cn(CCC3OCCO3)nn2)CCS(=O)(=O)N1Cc1ccc(-c2cccc(N(C)C)c2)cc1 (centres undefined),nt,nt,17.8µM*,nt
Cc1cc(C)c2c(=O)n(CC(=O)NCCCN3CCN(c4ccccc4F)CC3)sc2n1,-7.0%,-13.5%,-1.2%,?
Clc1ccccc1C1CC(c2ccccc2)Nc2ncnn21 (centres undefined),39.8µM*,-24.3%,-2.5%,?
COc1cccc(OC)c1C(=O)NC(=S)NNC(=O)[C@H]1C[C@@H]1c1ccccc1,-51.6%,?,160.3%,-5.3%
COC(=O)c1nc2ccc(N3CCOCC3)cc2c(C)c1C(=O)OC,13.2%,7.92µM*,-2.4%,?
COc1ccc(-c2ccc(C(c3c(C)[nH][nH]c3=O)c3c(C)[nH][nH]c3=O)o2)c([N+](=O)[O-])c1,-27.1%,6.29µM*,49.4%,-6.9%
CCOc1ccc(Br)cc1CNc1ccc2c(c1)OCCO2,-43.3%,-22.6%,31.6µM*,-13.9%
O=Nc1[nH]c(=O)c(/C=C(\O)c2ccccc2)nc1NO,-18.2%,?,32.7%,1.3%
Cc1[nH][nH]c(=O)c1C(c1ccc(-c2ccc(Cl)c(Cl)c2)o1)c1c(C)[nH][nH]c1=O,-41.6%,?,68.2%,4.7%
Cc1ccc2c(c1)-c1c(cnc3cc(-c4ccc(Cl)cc4)nn13)CO2,nt,nt,nt,-0.1%
C[C@H](CO)N1C[C@H](C)[C@H](CN(C)C(=O)C2CC2)OCc2cnnn2CCCC1=O,nt,nt,-1.7%,nt
CC1(C(=O)Nc2cccc3cccnc23)CCN1C(=O)Cc1ccc(Cl)cc1Cl (centres undefined),nt,nt,-14.0%,nt
CCN(CC)c1ncc(C#N)c(N)n1,-14.3%,-1.6%,10.3%,-1.8%
O=C(NNc1ccccc1[N+](=O)[O-])Nc1ccc(Cl)c(Cl)c1,25.1µM*,-24.8%,-8.1%,-14.6%
SMILES,AmpC inh no detg,FBPA Giardia inh,AMA1-RON2 inh,AmpC detergent
Cc1nnc(SCC2=C(C(=O)O)N3C(=O)C(NC(=O)Cn4nc(C(F)F)c(Cl)c4C)C3SC2)s1 (centres undefined),94.0%,3.97µM*,31.7%,-10.0%
Cn1c(=O)[nH]c(NC2CCCCC2)c([N+](=O)[O-])c1=O,-0.5%,1.4%,7.3%,2.2%
O=C(Cc1ncc(C(F)(F)F)cc1Cl)NNc1cccc(F)n1,-15.5%,8.7%,56.7%,2.5%
c1ccc(C2Nc3ccccc3-c3nc4ccccc4n32)cc1 (centres undefined),-58.7%,-10.0%,6.8%,1.3%
COc1ccc(/C=C2\N=C(C)OC2=O)cc1OC,-21.3%,-0.2%,-7.7%,35.5µM*
CC1CCc2nn(CC(=O)NCCN3CCOCC3)cc2C1 (centres undefined),11.2µM*,1.3%,-0.6%,-0.2%
Cc1ccccc1NC1=C(Cl)C(=O)OC1OC(=O)c1ccccc1C (centres undefined),10µM*,-11.5%,-8.1%,20µM*
CC(C)C[C@H](NC(=O)C1OC1C(=O)O)C(=O)NCCCCN=C(N)N (some centres undefined),nt,-1.5%,nt,nt
COc1ccc(-c2[nH]c3ccccc3c2SCCNC(=O)c2ccc(S(=O)(=O)N(C)C)cc2)cc1,nt,nt,nt,7.3%
COC(=O)c1sccc1NC(=O)c1c(F)c(F)c(F)c(F)c1F,nt,nt,22.0%,nt
O=C(COc1ccc(Br)cc1)Nc1ccccc1C(=O)NC1CC1,3.16µM*,nt,0.8%,?
Cc1cc(C)c2c(=O)n(CC(=O)Nc3ccc(Cl)cc3)sc2n1,?,-26.4%,15.9%,-13.2%
CC(=O)[C@@H]1[C@H]2[C@H](C(=O)[C@H]3OC[C@@H]2O3)[C@H]2C=Cc3ccccc3N21,nt,22.3µM*,nt,nt
Cc1cc(C)c(C#N)c(Sc2nnnn2-c2ccccc2)n1,0.562µM*,-0.8%,-2.5%,?
C=CC[C@@H]1C=C[C@@H](O/N=C\c2ccc(C(=O)N3[C@H](c4ccc(C)cc4)[C@@H](C)CC[C@H]3C(=O)OC)cc2)[C@@H](CO)O1,nt,1.5%[12.9 µM],nt,nt
CCOC(=O)c1sc2ncn(CC(=O)Nc3cc(C)on3)c(=O)c2c1C,-22.8%,nt,-10.8%,-19.0%
CCCCC/C=C\C/C=C\CCCCCCCCCC(=O)NCCc1ccc(O)c(O)c1,nt,1.2%,nt,nt
Cc1ccc(C2=NN(CCC(=O)NCCc3cccc(C)c3)C(=O)CC2)cc1,nt,nt,nt,-9.3%
Cc1ccc(NC(=O)COC(=O)c2ccccc2Nc2ccccc2)cc1,25.1µM*,0.1%,13.7%,-2.2%
c1coc(C2Nc3ccccc3-c3nc4ccccc4n32)c1 (centres undefined),35.5µM*,-6.1%,56.2%,-10.6%
COc1cc(NS(=O)(=O)c2ccc(C)cc2)c2ncccc2c1,-7.7%,?,-9.3%,-11.4%
Cc1ccc(SCC(=O)N2CCN(c3ccccn3)CC2)cc1,3.5%,3.2%,8.1%,-0.2%
CC1=C(C(=O)N2CCOCC2)CC(CC(=O)NCc2cccc3ccccc23)C(=O)N1Cc1ccc(C(C)(C)C)cc1 (centres undefined),nt,nt,-21.6%,nt

# Compound activity (PubChem BioAssay)
